Measured values taken from PubChem BioAssay (NCI).
The panel holds about 83,000 compounds, 20% with a hit somewhere; the sample as a whole holds those more often.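 Compound tested at a single concentration for 48 hours in 96-well plates; a percent growth value below 10 was scored as active.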 The source made the active and inactive calls.

Experiments:
Test in all cases: NCI-60 one-dose screen, 48 h (100 = growth as untreated, 0 = no growth, -100 = all killed)
Details in all cases: 10 µM unless noted
T-47D breast = test system: T-47D breast
BT-549 breast = test system: BT-549 breast
MDA-MB-435 melanoma = test system: MDA-MB-435 melanoma
SW-620 colon = test system: SW-620 colon
MCF7 breast = test system: MCF7 breast
HCT-116 colon = test system: HCT-116 colon
HCC-2998 colon = test system: HCC-2998 colon
KM12 colon = test system: KM12 colon

Measured: growth

CCN(CC)CCOc1ccc(C(=C(c2ccccc2)C2CCCC2)c2ccc(OCCN(CC)CC)cc2)cc1
active: BT-549 breast -18.6% | MDA-MB-435 melanoma -10% | MCF7 breast -57.3% | HCC-2998 colon -62.3% | KM12 colon -7.22%
inactive: T-47D breast 18.8% | SW-620 colon 33.5% | HCT-116 colon 13.3%

CN1CCN(c2ccc(Nc3nc(NCCCNS(=O)(=O)c4ccc(F)cc4)c4sccc4n3)cc2)CC1
inactive: T-47D breast 29.8% | BT-549 breast 65.9% | MDA-MB-435 melanoma 47.3% | SW-620 colon 70.1% | MCF7 breast 31.2% | HCT-116 colon 20.8% | HCC-2998 colon 74.3% | KM12 colon 65.3%

N/C(=N\C(N)=N\c1nc2ccccc2s1)c1ccc(Cl)cc1
inactive: T-47D breast 68.3% | BT-549 breast 94.4% | MDA-MB-435 melanoma 96.3% | SW-620 colon 103% | MCF7 breast 69.3% | HCT-116 colon 74.7% | HCC-2998 colon 102% | KM12 colon 68.4%

O=C(Nc1ccc(Cl)c(C(F)(F)F)c1)Nc1ccc2c(ccn2C(=O)c2cccc(F)c2)c1
active: T-47D breast 0.647%
inactive: BT-549 breast 53.3% | MDA-MB-435 melanoma 34.6% | SW-620 colon 40.9% | MCF7 breast 12.9% | HCT-116 colon 20% | HCC-2998 colon 44.1% | KM12 colon 11%

COc1ccc(C2CC(c3cccc(OCCCCOc4cccc(C5=NN(C(C)=O)C(c6ccc(OC)cc6)C5)c4)c3)=NN2C(C)=O)cc1 (stereo not drawn)
inactive: T-47D breast 40.1% | BT-549 breast 69.8% | MDA-MB-435 melanoma 60.3% | SW-620 colon 87.1% | MCF7 breast 39.9% | HCT-116 colon 47.3% | HCC-2998 colon 83.1% | KM12 colon 70.5%

N#Cc1cccc(-c2cc(-c3ccc4c(c3)OCCO4)[nH]n2)c1
inactive: T-47D breast 36.4% | BT-549 breast 49.3% | SW-620 colon 27.5% | MCF7 breast 12.2% | HCT-116 colon 23.1% | HCC-2998 colon 47.3% | KM12 colon 36.4%
active: MDA-MB-435 melanoma -24.6%

C#C[C@]1(O)CC[C@H]2[C@@H]3CC=C4c5sc(N6CCN(C)CC6)nc5CC[C@]4(C)[C@H]3CC[C@@]21C
active: MDA-MB-435 melanoma 1.24% | HCT-116 colon -41%
inactive: T-47D breast 85.7% | BT-549 breast 16.9% | SW-620 colon 19.6% | MCF7 breast 24.2% | HCC-2998 colon 81.2% | KM12 colon 21.1%

Cc1ccc2c(n1)C(=O)C(Cl)=C(Nc1ccc(C(F)(F)F)cc1)C2=O
inactive: BT-549 breast 130% | MDA-MB-435 melanoma 95.8% | HCC-2998 colon 97.9% | KM12 colon 98.2%
active: T-47D breast -25.5% | SW-620 colon -10.5% | MCF7 breast -56.1% | HCT-116 colon 1.42%

COc1ccc2[nH]cc(-c3nc(N)nnc3-c3cn(C)c4ccc(Br)cc34)c2c1
active: MDA-MB-435 melanoma -8.23%
inactive: T-47D breast 29.3% | BT-549 breast 39.6% | SW-620 colon 20.9% | MCF7 breast 12.2% | HCT-116 colon 18.1% | HCC-2998 colon 58.9% | KM12 colon 23.7%

COc1cc(C(=O)c2cc(C(C)=O)c3ccc(C)cn23)cc(OC)c1OC
inactive: T-47D breast 37.9% | BT-549 breast 53.1% | SW-620 colon 32.4% | MCF7 breast 14.8% | HCT-116 colon 18.4% | HCC-2998 colon 61.6% | KM12 colon 28.6%
active: MDA-MB-435 melanoma -12.7%

O=C(CSc1nc2ccccc2c(=O)n1-c1ccccc1)N/N=C/c1ccc(Oc2ccc(Cl)cc2)cc1
active: HCT-116 colon 5.62%
inactive: T-47D breast 82.5% | BT-549 breast 69.9% | MDA-MB-435 melanoma 84.6% | SW-620 colon 43.1% | MCF7 breast 64.5% | HCC-2998 colon 95.4% | KM12 colon 83.7%

O=S(=O)(Oc1ccc(-c2cn3ccoc3n2)cc1)C1CCCCC1
inactive: T-47D breast 95.7% | BT-549 breast 125% | MDA-MB-435 melanoma 98.6% | SW-620 colon 103% | MCF7 breast 87% | HCT-116 colon 89.3% | HCC-2998 colon 113% | KM12 colon 103%

N#C/C(=C\c1ccc(-c2ccc(Cl)c(Cl)c2)o1)C(=O)Nc1ncc(Cc2ccc(Cl)cc2)s1
active: HCT-116 colon 9.52%
inactive: T-47D breast 17.9% | BT-549 breast 42.1% | MDA-MB-435 melanoma 26.9% | SW-620 colon 10.8% | MCF7 breast 58.7% | HCC-2998 colon 81.8% | KM12 colon 19.6%

CC(=O)Nc1ccccc1-c1nc2ccccc2s1
inactive: T-47D breast 99.3% | BT-549 breast 102% | MDA-MB-435 melanoma 98.8% | SW-620 colon 107% | MCF7 breast 97.6% | HCT-116 colon 95.3% | HCC-2998 colon 99.7% | KM12 colon 105%

CCC(=C(c1ccc(OCCN2CCCCCC2)cc1)c1ccc(OCCN2CCCCCC2)cc1)c1ccc(Cl)cc1
active: MDA-MB-435 melanoma -85.8% | SW-620 colon -49.2% | MCF7 breast -63.7% | HCT-116 colon -88.9% | HCC-2998 colon -86% | KM12 colon 4.43%
inactive: T-47D breast 27.1% | BT-549 breast 86.2%

COc1cc2oc(-c3cccc(NC(=O)c4cccc([N+](=O)[O-])c4)c3)cc(=O)c2c(OC)c1OC
inactive: T-47D breast 54.3% | BT-549 breast 59.8% | MDA-MB-435 melanoma 53.3% | SW-620 colon 70.9% | MCF7 breast 42.9% | HCT-116 colon 33.5% | HCC-2998 colon 93.6% | KM12 colon 76.4%

COC(=O)c1cccc(NC2=C(Cl)C(=O)C(C)=C(C)C2=O)c1
active: T-47D breast -18.1%
inactive: BT-549 breast 96.2% | MDA-MB-435 melanoma 104% | SW-620 colon 103% | MCF7 breast 82% | HCT-116 colon 70.1% | HCC-2998 colon 98.2% | KM12 colon 49.2%

O=C(CN1CCN(c2cc(=O)[nH]c3ccc(F)cc23)CC1)N(c1ccccc1)c1ccccc1
inactive: T-47D breast 97.4% | BT-549 breast 104% | MDA-MB-435 melanoma 102% | SW-620 colon 104% | MCF7 breast 96.7% | HCT-116 colon 98% | HCC-2998 colon 106% | KM12 colon 107%

CCc1cc(O)ccc1Nc1cc(-c2ccc(-n3cccn3)cc2)[nH]n1
inactive: T-47D breast 35.7% | BT-549 breast 85.7% | MDA-MB-435 melanoma 33% | SW-620 colon 63.1% | MCF7 breast 34.3% | HCT-116 colon 39% | HCC-2998 colon 61.5% | KM12 colon 16.6%

O=C1[C@H]2Cc3c([nH]c4ccccc34)[C@H](c3ccc(Cl)cc3)N2C(=O)CN1C1CCN(CC2CCCCC2)CC1
inactive: T-47D breast 93% | BT-549 breast 70.8% | MDA-MB-435 melanoma 62.3% | SW-620 colon 72.5% | MCF7 breast 16.2% | HCC-2998 colon 53.4% | KM12 colon 62%
active: HCT-116 colon 5.7%

C=C(C=O)[C@@H]1CC[C@]2(C(=O)O)CC[C@]3(C)C(CC[C@@H]4[C@@](C)(CCC#N)[C@H](C(=C)C=O)CC[C@]43C)[C@@H]12 (stereo partly drawn)
inactive: T-47D breast 28.1% | BT-549 breast 28.9% | SW-620 colon 10.9% | MCF7 breast 14.3% | HCC-2998 colon 108% | KM12 colon 92%
active: MDA-MB-435 melanoma -9.89% | HCT-116 colon -82.8%

Cc1cc2nc(C(Cl)Cl)nc(-c3ccc(S(=O)(=O)N(C)C)cc3)n2n1
inactive: T-47D breast 69.8% | BT-549 breast 38.5% | MDA-MB-435 melanoma 47% | SW-620 colon 18.2% | MCF7 breast 62.1% | HCT-116 colon 18.2% | HCC-2998 colon 47.6% | KM12 colon 39.1%

CCCCSC1=C(Cl)CN(c2ccc(Cl)cc2)C1=O
inactive: T-47D breast 72.7% | BT-549 breast 112% | MDA-MB-435 melanoma 107% | SW-620 colon 104% | MCF7 breast 26.2% | HCT-116 colon 93.4% | HCC-2998 colon 107% | KM12 colon 98.7%

Brc1cc(-c2cc(-c3ccc4c(c3)OCCO4)[nH]n2)cs1
active: MDA-MB-435 melanoma -26.8%
inactive: T-47D breast 38.5% | BT-549 breast 66% | SW-620 colon 36.7% | MCF7 breast 14.7% | HCT-116 colon 41.5% | HCC-2998 colon 62.1% | KM12 colon 27.7%

Brc1ccc(-c2cc(-c3ccc4c(c3)OCCO4)n[nH]2)s1
inactive: T-47D breast 22.5% | BT-549 breast 62% | SW-620 colon 34.7% | HCT-116 colon 24.7% | HCC-2998 colon 42.1% | KM12 colon 28.2%
active: MDA-MB-435 melanoma -38.1% | MCF7 breast 7.62%

Cc1ccc(N2CCN(C3=C(Cl)C(=O)c4ncccc4C3=O)CC2)cc1
inactive: BT-549 breast 103% | HCC-2998 colon 104% | KM12 colon 80%
active: T-47D breast -56.1% | MDA-MB-435 melanoma -81.2% | SW-620 colon -79.7% | MCF7 breast -62% | HCT-116 colon -78.1%

Cc1c(C(=O)/C=C/c2ccc(Cl)cc2)nnn1-c1ccc2oc(=O)ccc2c1
inactive: T-47D breast 85.5% | BT-549 breast 109% | MDA-MB-435 melanoma 99.7% | SW-620 colon 97.7% | MCF7 breast 42.2% | HCT-116 colon 88.5% | HCC-2998 colon 104% | KM12 colon 99.8%

N#Cc1nc(-c2ccccc2)oc1N1CCC(C2(C(F)(F)F)N=N2)CC1
inactive: T-47D breast 95.6% | BT-549 breast 136% | MDA-MB-435 melanoma 101% | SW-620 colon 98.8% | MCF7 breast 89.1% | HCT-116 colon 104% | HCC-2998 colon 107% | KM12 colon 96.2%

Nc1ncc(-c2ccc3ncnc(NCc4ccccc4)c3c2)cn1
inactive: T-47D breast 15% | BT-549 breast 34.5% | MDA-MB-435 melanoma 65.1% | SW-620 colon 73.7% | MCF7 breast 19.3% | HCT-116 colon 66.5% | HCC-2998 colon 59.8% | KM12 colon 72.1%

COc1cc(C(=O)c2cc(C(C)=O)c3c(C)cccn23)cc(OC)c1OC
inactive: T-47D breast 81.8% | BT-549 breast 104% | MDA-MB-435 melanoma 97.3% | SW-620 colon 104% | MCF7 breast 82.7% | HCT-116 colon 95.1% | HCC-2998 colon 105% | KM12 colon 96.5%

CCCCc1nc2c(N)nc3ccccc3c2n1Cc1cccc(CN)c1
inactive: T-47D breast 74% | BT-549 breast 28.1% | SW-620 colon 52.6% | MCF7 breast 24.8% | HCT-116 colon 23% | HCC-2998 colon 59.7% | KM12 colon 49.9%
active: MDA-MB-435 melanoma 4.8%
